In PubChem BioAssay:
Active and inactive are the calls of the source.

Assays:
[1] = small molecules captured by biotinylated probe aFSTL3 – biochemical, small-molecule microarray, fluorescence 635/667, stem cell growth factor project, primary screen (AID 1064); settings: higher = more signal;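 further: measures binding of the biotinylated anti-FSTL3 antibody to printed compounds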
[2] = binders from COS7 lysate, DM2A8 probe, primary screen, torsin A project, cell lysate, small-molecule microarray, fluorescence 635/667 (AID 1065); settings: higher = more signal, COS7 lysate expressing mutant human TOR1A
[3] = small molecules captured by biotinylated probe aFGF2 – biochemical, small-molecule microarray, fluorescence 635/667, stem cell growth factor project, primary screen (AID 1067); settings: higher = more signal;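 further: measures binding of biotinylated aFGF2 protein to printed compounds on slides; z-score merges feature fluorescence and signal-to-noise across triplicate slides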
[4] = small molecules captured by biotinylated probe aFGF10 – biochemical, small-molecule microarray, fluorescence 635/667, stem cell growth factor project, primary screen (AID 1071); settings: higher = more signal;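 further: score merges 667 nm spot intensity and signal to noise from triplicate slides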
[5] = biological target: Neurogenic locus notch homolog protein 2 (Homo sapiens) (UniProt Q04721); assay: small molecules binding Notch2 protein – biochemical, small-molecule microarray, 635 nm fluorescence, stem cell growth factors, primary screen (AID 1073); settings: higher = more signal
[6] = biological target: Pro-neuregulin-1, membrane-bound isoform (Homo sapiens) (UniProt Q02297); assay: small molecules binding neuregulin-1 protein – biochemical, small-molecule microarray, fluorescence 635/667, psychiatric disease protein project, primary screen (AID 1075); settings: NRG1 binding, 635 nm fluorescence, higher = more signal;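 further: score combines 667 nm spot fluorescence with signal to noise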
[7] = test system: Neuregulin-1 EGF-like domain; assay: small molecules binding NRG1 EGF domain – biochemical, small-molecule microarray, 635 nm fluorescence, primary screen (AID 1081); settings: higher = more signal;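 further: binding of the protein to compounds printed on small-molecule microarray slides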
[8] = FRG1 expression reporter modulators in myotubes – cell-based, C2C12 myotubes, firefly/Renilla luciferase, luminescence, FRG1 inhibition for FSHD, primary screen (AID 1084); settings: FRG1 promoter luciferase, higher = more signal, called active from +8 up or from −8 down
[9] = small molecules captured by biotinylated probe aFST – biochemical, small-molecule microarray, fluorescence 635/667, stem cell growth factor project, primary screen (AID 1086); settings: higher = more signal;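 further: score merges 667 nm fluorescence with signal-to-noise of each printed compound spot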
[10] = binders of probe aHhip on microarray, primary screen, stem cell growth factor project, biochemical, small-molecule microarray, fluorescence 635/667 (AID 1087); settings: higher = more signal;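 further: score merges spot fluorescence at 667nm with spot signal to noise ratio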
[11] = test system: PRMT1 (protein arginine N-methyltransferase 1); assay: small molecules binding arginine methyltransferase PRMT1 – biochemical, small-molecule microarray, 635 nm fluorescence, primary screen (AID 1088); settings: higher = more signal;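 further: binding of Prmt1 protein to compounds spotted on small-molecule microarray slides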
[12] = growth effects on S. cerevisiae YJM789 – YJM789 clinical isolate, OD600, 24 h, basal, primary screen (AID 1089); settings: higher = more signal, called active from +8 up or from −8 down;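 further: growth of clinical yeast isolate S. cerevisiae YJM 789 seeded 1000 cells per well; test concentration not given here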
[13] = S. pombe growth modifiers, basal conditions – strain 972, OD600, 24 h, no modulator, primary screen (AID 1090);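 further: basal condition with compound alone and no growth modifier present; test concentration not given here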; settings: S. pombe 972 growth, higher = more signal, called active from +8 up or from −8 down
[14] = budding yeast growth modifiers under rapamycin – strain BY4716, OD600, 96 h, primary screen (AID 1091); further: test concentration not given here; settings: S. cerevisiae BY4716 + rapamycin, higher = more signal, called active from +8 up or from −8 down
[15] = biological target: Torsin-1A-interacting protein 2 (Homo sapiens) (UniProt Q8NFQ8); assay: small molecules binding lysate-expressed LULL1 – cell lysate, human LULL1 lysate, 635/667 nm fluorescence, primary screen (AID 1092); settings: small-molecule microarray, hLULL1 lysate binding, 635 nm fluorescence; higher = more signal;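 further: probe is lysate of COS7 cells overexpressing human LULL1; score merges per-feature 667 nm fluorescence with signal-to-noise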
[16] = optical density change of DRC41 E. coli – strain DRC41, OD650, 24 h, E. coli filamentation project, primary screen (AID 1093);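 further: MC1000 strain lacking acrAB efflux and sulA so SOS filamentation is blocked; test concentration not given here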; settings: E. coli DRC41 growth, higher = more signal, called active from +8 up or from −8 down
[17] = probe aLefty2 binding to arrayed compounds – biochemical, biotinylated probe, 635/667 nm fluorescence, primary screen (AID 1094); settings: small-molecule microarray, higher = more signal;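 further: score merges spot fluorescence near 667 nm with spot signal-to-noise ratio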
[18] = test system: Noggin (protein binding on small-molecule microarray); assay: small molecules binding Noggin protein – biochemical, 635/667 nm fluorescence, primary screen (AID 1095); settings: 635 nm fluorescence, higher = more signal;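 further: score merges 667 nm feature fluorescence with signal to noise over triplicate slides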
[19] = biological target: Neurogenic locus notch homolog protein 3 (Homo sapiens) (UniProt Q9UM47); assay: small molecules binding NOTCH3 protein – biochemical, 635/667 nm fluorescence, primary screen (AID 1096); settings: small-molecule microarray, 635 nm fluorescence, higher = more signal
[20] = probe aEGFR binding to arrayed compounds – biochemical, biotinylated probe, 635/667 nm fluorescence, primary screen (AID 1097); settings: small-molecule microarray, higher = more signal;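 further: probe is a biotinylated anti-EGFR antibody binding compounds printed on slides; score combines fluorescence near 667 nm and signal to noise of each spot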

Sequence of Neurogenic locus notch homolog protein 2 (Homo sapiens) (Q04721 whole entry, looked up, canonical isoform): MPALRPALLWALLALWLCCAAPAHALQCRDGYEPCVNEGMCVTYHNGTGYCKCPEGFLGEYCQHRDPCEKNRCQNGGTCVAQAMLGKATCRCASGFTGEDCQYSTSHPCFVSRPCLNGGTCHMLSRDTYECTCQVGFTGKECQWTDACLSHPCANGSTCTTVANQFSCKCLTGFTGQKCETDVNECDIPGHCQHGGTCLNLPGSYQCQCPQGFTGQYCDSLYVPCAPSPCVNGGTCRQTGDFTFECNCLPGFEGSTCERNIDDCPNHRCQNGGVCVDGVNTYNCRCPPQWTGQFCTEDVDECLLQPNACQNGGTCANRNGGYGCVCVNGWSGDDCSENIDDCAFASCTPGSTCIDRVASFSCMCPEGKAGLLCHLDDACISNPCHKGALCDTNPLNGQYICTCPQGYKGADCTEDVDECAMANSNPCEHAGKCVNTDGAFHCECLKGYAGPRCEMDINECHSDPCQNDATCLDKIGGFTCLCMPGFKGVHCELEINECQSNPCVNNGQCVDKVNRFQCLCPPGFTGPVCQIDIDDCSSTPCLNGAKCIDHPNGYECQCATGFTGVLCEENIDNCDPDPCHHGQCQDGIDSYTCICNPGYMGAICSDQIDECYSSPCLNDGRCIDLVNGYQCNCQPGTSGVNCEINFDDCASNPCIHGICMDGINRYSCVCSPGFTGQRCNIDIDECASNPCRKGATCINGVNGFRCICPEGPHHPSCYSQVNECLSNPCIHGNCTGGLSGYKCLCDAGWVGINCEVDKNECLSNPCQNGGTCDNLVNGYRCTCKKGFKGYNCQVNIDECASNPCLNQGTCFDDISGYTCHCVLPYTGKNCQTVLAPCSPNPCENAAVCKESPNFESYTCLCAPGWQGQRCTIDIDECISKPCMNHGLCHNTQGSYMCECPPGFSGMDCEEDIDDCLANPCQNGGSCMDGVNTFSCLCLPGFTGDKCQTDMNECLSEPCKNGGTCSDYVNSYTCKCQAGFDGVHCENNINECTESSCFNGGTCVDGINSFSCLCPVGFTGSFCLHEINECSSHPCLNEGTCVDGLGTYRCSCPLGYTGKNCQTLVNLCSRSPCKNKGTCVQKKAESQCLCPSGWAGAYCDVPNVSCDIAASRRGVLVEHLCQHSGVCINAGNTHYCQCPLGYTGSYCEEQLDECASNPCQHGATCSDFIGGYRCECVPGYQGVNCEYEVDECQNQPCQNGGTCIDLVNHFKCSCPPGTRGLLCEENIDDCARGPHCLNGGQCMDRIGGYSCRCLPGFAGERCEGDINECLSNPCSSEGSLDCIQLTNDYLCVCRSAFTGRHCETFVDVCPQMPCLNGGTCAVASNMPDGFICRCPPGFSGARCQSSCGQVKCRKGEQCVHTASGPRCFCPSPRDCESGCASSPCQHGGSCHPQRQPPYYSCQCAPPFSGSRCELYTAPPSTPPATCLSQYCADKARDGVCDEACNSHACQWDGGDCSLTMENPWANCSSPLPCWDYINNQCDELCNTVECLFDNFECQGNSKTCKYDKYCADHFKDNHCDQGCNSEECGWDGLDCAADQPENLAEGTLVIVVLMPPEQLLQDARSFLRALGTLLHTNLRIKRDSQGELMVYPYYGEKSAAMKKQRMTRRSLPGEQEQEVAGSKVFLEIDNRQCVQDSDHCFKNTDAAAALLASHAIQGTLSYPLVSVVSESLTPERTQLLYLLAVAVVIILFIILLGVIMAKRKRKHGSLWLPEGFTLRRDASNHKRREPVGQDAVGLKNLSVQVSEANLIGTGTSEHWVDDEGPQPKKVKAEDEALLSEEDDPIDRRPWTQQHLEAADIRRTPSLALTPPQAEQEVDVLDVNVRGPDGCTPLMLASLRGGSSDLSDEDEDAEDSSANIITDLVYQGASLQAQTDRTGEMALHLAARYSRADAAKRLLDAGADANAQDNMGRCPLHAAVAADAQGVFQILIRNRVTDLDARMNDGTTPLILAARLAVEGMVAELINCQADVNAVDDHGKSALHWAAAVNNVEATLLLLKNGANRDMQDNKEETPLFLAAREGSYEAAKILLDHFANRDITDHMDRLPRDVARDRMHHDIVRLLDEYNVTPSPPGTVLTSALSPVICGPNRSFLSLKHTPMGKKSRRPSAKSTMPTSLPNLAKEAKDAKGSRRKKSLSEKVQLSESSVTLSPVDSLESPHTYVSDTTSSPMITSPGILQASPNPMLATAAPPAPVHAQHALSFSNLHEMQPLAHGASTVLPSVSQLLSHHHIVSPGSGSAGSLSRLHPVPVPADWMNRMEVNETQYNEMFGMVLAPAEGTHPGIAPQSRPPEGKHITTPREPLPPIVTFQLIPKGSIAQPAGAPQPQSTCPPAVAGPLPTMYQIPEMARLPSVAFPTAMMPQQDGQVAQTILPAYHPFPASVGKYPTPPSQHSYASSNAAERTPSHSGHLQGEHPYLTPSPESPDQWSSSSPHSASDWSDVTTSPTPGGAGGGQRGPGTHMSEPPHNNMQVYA
Sequence of Torsin-1A-interacting protein 2 (Homo sapiens) (Q8NFQ8 whole entry, looked up): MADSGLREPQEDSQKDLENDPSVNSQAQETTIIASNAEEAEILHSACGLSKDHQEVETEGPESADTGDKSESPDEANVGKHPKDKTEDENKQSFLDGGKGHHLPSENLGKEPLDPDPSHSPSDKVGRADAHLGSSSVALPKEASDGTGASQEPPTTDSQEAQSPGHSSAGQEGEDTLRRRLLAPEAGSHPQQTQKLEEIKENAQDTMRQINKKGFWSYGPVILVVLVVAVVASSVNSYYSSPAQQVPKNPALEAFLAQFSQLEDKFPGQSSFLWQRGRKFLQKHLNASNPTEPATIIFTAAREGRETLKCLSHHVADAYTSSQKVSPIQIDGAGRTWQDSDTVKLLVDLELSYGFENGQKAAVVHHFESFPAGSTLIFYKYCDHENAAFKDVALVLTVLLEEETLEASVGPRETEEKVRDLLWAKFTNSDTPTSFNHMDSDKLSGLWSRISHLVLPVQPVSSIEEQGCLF
Sequence of Pro-neuregulin-1, membrane-bound isoform (Homo sapiens) (Q02297 whole entry, looked up, the tested form may be a part, canonical isoform): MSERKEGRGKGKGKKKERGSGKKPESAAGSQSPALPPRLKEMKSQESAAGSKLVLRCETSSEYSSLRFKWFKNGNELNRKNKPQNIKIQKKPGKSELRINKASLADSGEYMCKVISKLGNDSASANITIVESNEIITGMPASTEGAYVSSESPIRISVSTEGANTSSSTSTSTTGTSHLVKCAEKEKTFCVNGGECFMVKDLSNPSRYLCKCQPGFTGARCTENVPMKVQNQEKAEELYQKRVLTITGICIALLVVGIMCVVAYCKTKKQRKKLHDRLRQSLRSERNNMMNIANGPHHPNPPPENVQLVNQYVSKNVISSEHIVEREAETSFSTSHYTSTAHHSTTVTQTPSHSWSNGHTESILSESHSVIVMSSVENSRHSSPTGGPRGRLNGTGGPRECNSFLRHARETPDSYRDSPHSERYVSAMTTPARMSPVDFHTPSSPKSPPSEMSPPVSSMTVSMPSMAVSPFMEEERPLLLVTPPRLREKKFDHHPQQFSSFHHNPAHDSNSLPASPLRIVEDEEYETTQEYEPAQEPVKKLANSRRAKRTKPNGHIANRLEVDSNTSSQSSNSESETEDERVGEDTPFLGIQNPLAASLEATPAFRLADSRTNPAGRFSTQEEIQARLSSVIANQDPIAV

Structure (SMILES)	composite z-score [1]	composite z-score [2]	composite z-score [3]	composite z-score [4]	composite z-score [5]	composite z-score [6]	composite z-score [7]	z-score [8]	composite z-score [9]	composite z-score [10]	composite z-score [11]	z-score [12]	z-score [13]	z-score [14]	composite z-score [15]	z-score [16]	composite z-score [17]	composite z-score [18]	composite z-score [19]	composite z-score [20]
CC(C)C(=C=CC[C@H](O)c1ccc(OCCO)cc1)C[C@H](O)c1cc(Cl)cc(Cl)c1O	-0.321	1.35	-0.0076	0.85	0.869	1.31	1.24	-1.66 (inactive)	0.32	0.0722	1.4	0.297 (inactive)	-3.66 (inactive)	-0.558 (inactive)	1.78	0.192 (inactive)	0.0511	1.41	1.04	-0.008
CN1C(=O)C2C=CC(C(O)C3CCCCC3)N(N3CCCCC3)C2C1=O (stereo not given)	-0.0863	1.54	0.156	0.644	1.52	1.51	1.23	0.573 (inactive)	1.01	0.398	1.56	0.823 (inactive)	0.788 (inactive)	0.884 (inactive)	2.45	-0.593 (inactive)	0.25	0.684	1.07	0.0939
C=CCOC(=O)[C@@H]1[C@H]2C(=O)O[C@H](c3ccccc3)[C@H](c3ccccc3)N2[C@H](c2ccc(OCCOC(=O)[C@H]3C[C@H]4C(=O)N[C@@H](CCCCNC(C)=O)C(=O)N4[C@H]3c3cccc(OCCO)c3)cc2)[C@@]12C(=O)Nc1ccc(I)cc12	-0.0066	0.99	-0.0718	0.404	0.544	0.851	1.28	0.49 (inactive)	0.252	0.0479	1.54	1.71 (inactive)	1.38 (inactive)	3.9 (inactive)	1.78	0.136 (inactive)	-0.195	1.68	1.12	-0.0882
CCCCN1CC=CC23O[C@@H]4C=CCOC(=O)[C@@H]4[C@H]2C(=O)N(CCCO)[C@@H]3C1=O (stereo not given in full)	0.594	-0.0489	-0.137	-0.423	-1.51	1.03	1.54	0.0518 (inactive)	-0.488	-0.134	0.412	0.228 (inactive)	-0.399 (inactive)	-0.191 (inactive)	2.41	1.42 (inactive)	-0.145	-0.957	-0.366	-0.285
COc1ccc([Si](C)(C)[C@@H]2[C@@H](CCO)O[C@]3(C(=O)N(Cc4cccc(N5C(=O)c6ccccc6Oc6ccccc65)c4)c4ccccc43)[C@H]2C)cc1	0.393	0.123	-0.134	-0.173	-0.571	0.536	0.602	0.133 (inactive)	0.0472	-0.134	1.17	2.79 (inactive)	-0.483 (inactive)	36.9 (active)	1.46	1.21 (inactive)	-0.0666	-0.224	0.0578	-0.281
COCCCNC(=O)[C@]1(CCC(=O)OC(C)(C)C)N=C(c2ccc(OCCCO)cc2)O[C@@H]1c1ccccc1	1.19	0.389	0.0629	0.578	0.819	1.96	1.28	0.977 (inactive)	0.888	0.591	1.22	0.12 (inactive)	1.06 (inactive)	-0.302 (inactive)	3.65	0.447 (inactive)	0.629	-0.275	0.226	0.475
CCOC(=O)C[C@H]1[C@H](OC(=O)c2ccc(-c3ccccc3)cc2)[C@@H](NC(=O)c2ccc3ccccc3c2)c2cc(OCCCO)ccc2N1C(=O)c1ccc2ccccc2n1	-0.0093	0.0135	-0.06	0.398	0.676	0.706	0.15	0.247 (inactive)	0.426	0.154	1.15	-0.72 (inactive)	-0.918 (inactive)	0.592 (inactive)	1.47	-0.56 (inactive)	-0.0358	0.372	0.895	0.0167
CN(C)C(=O)[C@@]1(Cc2ccccc2N=[N+]=[N-])COC(c2ccc(OCCCO)cc2)=N1	0.541	0.33	0.0493	1.02	0.687	1.05	1.33	-0.927 (inactive)	0.495	0.0349	1.37	-1.85 (inactive)	-7.64 (inactive)	0.337 (inactive)	3.33	1.84 (inactive)	0.072	0.577	0.481	0.553
CC(C)CN1C(=O)[C@@]2(c3ccc([N+](=O)[O-])cc3)CC(=O)N(CC34CC5CC(CC(C5)C3)C4)[C@@H]2c2ccc(CO)cc21	0.311	-1.76	-0.186	-0.34	-0.602	0.251	-0.594	0.0918 (inactive)	0.0959	-0.0994	-0.297	0.275 (inactive)	0.0569 (inactive)	-1.32 (inactive)	0.295	-1.55 (inactive)	-0.239	-1.21	-0.506	-0.256
CN1C(=O)C2C=CC(C(O)Cc3ccccc3)N(N(c3ccccc3)c3ccccc3)C2C1=O (stereo not given)	0.135	0.147	0.0295	0.837	0.602	0.503	1.11	0.357 (inactive)	0.654	0.107	0.795	-0.179 (inactive)	0.759 (inactive)	1.11 (inactive)	2.22	-1.39 (inactive)	0.107	0.218	0.839	-0.137
